Data on 40 molecules can be found in PubChem BioAssay (NCATS).

Records with an inconclusive call do not appear. The source made the active and inactive calls. Calls follow the shape of the full dose curve; tested in HEK293 reporter line.
% is scaled to controls: 0 for no effect and ±100 for the full control effect.

One experiment in a line: qHTS for Inhibitors of the Functional Ribonucleoprotein Complex (vRNP) of Lassa (LASV) Arenavirus: LASV Primary Screen - GLuc reporter signal (AID 1347082). Also: nearly all actives have a fitted effect of over 60% in size. The settings on record: LASV minigenome vRNP, Gaussia luciferase reporter; series mostly up to 57.5 µM; activity change, negative = inhibition: at the top concentration. For orientation: qHTS replaces the single test concentration by a dilution series.
Turning to `C=CC(C)=C[C@@]1(C)SC(=O)C(C)=C1O`, the “activity change, negative = inhibition” value is 3.73% (inactive).

Take `O=C(CO)c1c[nH]c2ccccc12`: the “activity change, negative = inhibition” value was -0.335% (inactive).

In the case of `O=C(c1ccccc1)N1CCCCC1`, the “activity change, negative = inhibition” value was 0.375% (inactive).

For the molecule `COC(=O)c1c(C)cc(O)c(C)c1O`, the “activity change, negative = inhibition” value was 3.67% (inactive).

As to `C[C@@H]1CC[C@]2(C(=O)O[C@@H]3O[C@H](CO)[C@@H](O)[C@H](O)[C@H]3O)CC[C@]3(C)C(=CCC4[C@@]5(C)CC[C@H](O[C@@H]6OC[C@H](O)[C@H](O[C@@H]7O[C@H](CO)[C@@H](O)[C@H](O)[C@H]7O)[C@H]6O)C(C)(C)C5CC[C@]43C)C2[C@]1(C)O` (some centres not stated), the “activity change, negative = inhibition” value was 2.77% (inactive).

Take `C[C@H](Cn1cnc2c(N)ncnc21)OCP(=O)(O)O`: the “activity change, negative = inhibition” value is 2.47% (inactive).

Turning to `CNCC(=O)O`, the “activity change, negative = inhibition” value is 3.98% (inactive).

For the molecule `C=CC(C)(CCC=C(C)C)OC(=O)CC(C)C` (configuration not stated), the “activity change, negative = inhibition” value was -1.42% [at 115 µM] (inactive).

For `C[C@@H]1O[C@@H](OC2C(O)C(OCCc3ccc(O)c(O)c3)OC(CO)C2OC(=O)/C=C/c2ccc(O)c(O)c2)[C@H](O)[C@H](O)[C@H]1O` (some centres not stated), the “activity change, negative = inhibition” value was -1.26% (inactive).

Turning to `COc1cc(O)cc2c1[C@@H]1Oc3c(ccc(O)c3CC=C(C)C)[C@@H]1CO2`, the “activity change, negative = inhibition” value was -30.8% (inactive).

In the case of `CC(C)CCOC(=O)CC(C)C`, the “activity change, negative = inhibition” value is -0.553% [at 115 µM] (inactive).

Turning to `COc1ccc([C@H]2c3cc(OC)c(OC)cc3C[C@@H](C)[C@@H]2C)cc1OC`, the “activity change, negative = inhibition” value is -1.37% (inactive).

Consider `CC(C)=C[C@H]1C[C@H](C)[C@H]2CC[C@H](C)c3c(O[C@@H]4OC[C@@H](O)[C@H](O)C4O)c(O)c(C)c1c32` (some centres not stated), for which the “activity change, negative = inhibition” value is -3.73% (inactive).

Regarding `CN(CC=CC#CC(C)(C)C)Cc1cccc2ccccc12`, the “activity change, negative = inhibition” value is 2.23% (inactive).

Consider `C/C=C\C/C=C/CCCCCCCCOC(C)=O`, for which the “activity change, negative = inhibition” value is -19.2% [at 115 µM] (inactive).

Take `COc1c2c(c3c(c1OC)c(=O)c1ccccc1n3C)OCO2`: the “activity change, negative = inhibition” value is -4.02% (inactive).

On to `NC1=N[C@H](O)[C@H]2C3O[C@]4(O)O[C@H](C(O)[C@@]2(N1)[C@@H]4O)C3(O)CO` (some centres not stated), for which the “activity change, negative = inhibition” value was 24.2% (inactive).

For the molecule `CC1CC[C@@]2(OC1)O[C@H]1CC3[C@@H]4C[C@@H](O)[C@@]5(O)C[C@@H](O)[C@H](O)C[C@]5(C)[C@H]4CC[C@]3(C)[C@H]1[C@@H]2C` (some centres not stated), the “activity change, negative = inhibition” value is -0.366% (inactive).

With `COc1cc2oc(=O)c3c4c(cc5ccc(c1CCN(C)C)c2c53)OCO4`, the “activity change, negative = inhibition” value is 10.6% (inactive).

For `CN1CCc2cc3c(cc2C1)OCO3`, the “activity change, negative = inhibition” value is 6.07% (inactive).

`CC1=CC2OC3CC4OC(=O)C=CC=CC(C(C)O)OCC(O)C(C)CC(=O)OCC2(CC1O)C4(C)C31CO1` (configuration not stated): the “activity change, negative = inhibition” value is -64.3% (inactive).

Take `CC/C=C\CCOC(C)=O`: the “activity change, negative = inhibition” value was -11.8% [at 115 µM] (inactive).

The next experiment can be described thus: qHTS for Inhibitors of the Functional Ribonucleoprotein Complex (vRNP) of Lassa (LASV) Arenavirus: Viability assay - alamar blue signal for LASV Primary Screen (AID 1347083). Also: nearly all actives have a fitted effect of over 80% in size. As to conditions: cell viability, alamar blue fluorescence (LASV minigenome counter-screen); series mostly up to 57.5 µM; activity change, negative = reduced viability: at the top concentration.
As for `O=C1N[C@@H](Cc2cnc[nH]2)C(=O)N2CCC[C@@H]12`, the “activity change, negative = reduced viability” value is 4.02% (inactive).

Regarding `CCCCCCC[C@@H](C/C=C/CCC(=O)O)OC`, the “activity change, negative = reduced viability” value was 9.47% (inactive).

For the molecule `OC[C@H]1O[C@@H](OC[C@H]2O[C@@H](O)[C@H](O)[C@@H](O)[C@@H]2O)[C@H](O)[C@@H](O)[C@@H]1O`, the “activity change, negative = reduced viability” value is 5.34% (inactive).

With `CCCC1CCCC(=O)O1` (configuration not stated), the “activity change, negative = reduced viability” value is 5.41% [at 115 µM] (inactive).

As for `CC1(C)C[C@H]2C3=CCC4[C@@]5(C)CC[C@H](O)C(C)(C)C5CC[C@@]4(C)[C@]3(C)[C@@H](O)[C@@H](O)[C@@]2(CO)[C@@H](O)[C@@H]1O` (some centres not stated), the “activity change, negative = reduced viability” value was 3.02% (inactive).

Turning to `C[C@]1(CC/C(=C/CO)CO)[C@H](CO)CC[C@@]23COC(=O)C2=CCC[C@@H]31`, the “activity change, negative = reduced viability” value was 2.85% (inactive).

On to `CC(C)c1cccc(O)c1`, for which the “activity change, negative = reduced viability” value was 12.5% [at 115 µM] (inactive).

Take `CC1CC(C)C(=O)C1=O` (configuration not stated): the “activity change, negative = reduced viability” value was 17.5% [at 115 µM] (inactive).

For the molecule `CC1=CC[C@@]23C[C@@H]1C(C)(C)[C@@H]2CC[C@H]3C`, the “activity change, negative = reduced viability” value is 17.5% [at 115 µM] (inactive).

With `COc1cc(O)c(C(C)=O)c2c1C=CC(C)(C)O2`, the “activity change, negative = reduced viability” value is 2.56% (inactive).

Consider `CC(Cc1c[nH]c2ccccc12)C(=O)O` (configuration not stated), for which the “activity change, negative = reduced viability” value is 4.55% (inactive).

Take `O=c1c(O)c(-c2ccccc2)oc2cc(O)cc(O)c12`: the “activity change, negative = reduced viability” value was -31.1% (inactive).

Consider `CC1(C)CC(=O)c2cc(O)ccc2O1`, for which the “activity change, negative = reduced viability” value is 4.83% (inactive).

Take `Oc1cc(O)cc(C=Cc2ccc(O)c(O)c2)c1`: the “activity change, negative = reduced viability” value is -9.76% (inactive).

For the molecule `COc1ccc2c(Oc3ccc(NC(=O)c4c(C)n(CC(C)(C)O)n(-c5ccccc5)c4=O)nc3)ccnc2c1`, the “activity change, negative = reduced viability” value is -20.2% (inactive).

For `O=C1CCCCCCCCCCCCCC1`, the “activity change, negative = reduced viability” value is 24.8% [at 115 µM] (inactive).

With `COC1=C(C)C(O)=C(C(=O)/C=C/c2ccccc2)C(=O)C1(C)C`, the “activity change, negative = reduced viability” value was 16.4% (inactive).

For `CCN1C[C@]2(C)CCC(OC)[C@@]34C5C[C@@H]6CC[C@@](O)(C5C(=O)O6)[C@@H](C(O)C23)[C@@H]14` (some centres not stated), the “activity change, negative = reduced viability” value was 16.2% (inactive).

On to `C=CC(C)=C[C@@]1(C)SC(=O)C(C)=C1O`, for which the “activity change, negative = reduced viability” value was 8.03% (inactive).

For `O=C(CO)c1c[nH]c2ccccc12`, the “activity change, negative = reduced viability” value is -12.8% (inactive).

For `O=C(c1ccccc1)N1CCCCC1`, the “activity change, negative = reduced viability” value is 3.51% (inactive).

On to `COC(=O)c1c(C)cc(O)c(C)c1O`, for which the “activity change, negative = reduced viability” value is -5.85% (inactive).

For `C[C@@H]1CC[C@]2(C(=O)O[C@@H]3O[C@H](CO)[C@@H](O)[C@H](O)[C@H]3O)CC[C@]3(C)C(=CCC4[C@@]5(C)CC[C@H](O[C@@H]6OC[C@H](O)[C@H](O[C@@H]7O[C@H](CO)[C@@H](O)[C@H](O)[C@H]7O)[C@H]6O)C(C)(C)C5CC[C@]43C)C2[C@]1(C)O` (some centres not stated), the “activity change, negative = reduced viability” value is 16.7% (inactive).

For `C[C@H](Cn1cnc2c(N)ncnc21)OCP(=O)(O)O`, the “activity change, negative = reduced viability” value is 2.77% (inactive).

For the molecule `CNCC(=O)O`, the “activity change, negative = reduced viability” value was 28.3% (inactive).

Regarding `C=CC(C)(CCC=C(C)C)OC(=O)CC(C)C` (configuration not stated), the “activity change, negative = reduced viability” value is 5.3% [at 115 µM] (inactive).

In the case of `C[C@@H]1O[C@@H](OC2C(O)C(OCCc3ccc(O)c(O)c3)OC(CO)C2OC(=O)/C=C/c2ccc(O)c(O)c2)[C@H](O)[C@H](O)[C@H]1O` (some centres not stated), the “activity change, negative = reduced viability” value is -26.1% (inactive).

Regarding `COc1cc(O)cc2c1[C@@H]1Oc3c(ccc(O)c3CC=C(C)C)[C@@H]1CO2`, the “activity change, negative = reduced viability” value was -37.7% (inactive).

For `CC(C)CCOC(=O)CC(C)C`, the “activity change, negative = reduced viability” value was -10.3% [at 115 µM] (inactive).

In the case of `COc1ccc([C@H]2c3cc(OC)c(OC)cc3C[C@@H](C)[C@@H]2C)cc1OC`, the “activity change, negative = reduced viability” value is 15.6% (inactive).

As to `CC(C)=C[C@H]1C[C@H](C)[C@H]2CC[C@H](C)c3c(O[C@@H]4OC[C@@H](O)[C@H](O)C4O)c(O)c(C)c1c32` (some centres not stated), the “activity change, negative = reduced viability” value was 2.03% (inactive).

In the case of `CN(CC=CC#CC(C)(C)C)Cc1cccc2ccccc12`, the “activity change, negative = reduced viability” value was -1.4% (inactive).

For `C/C=C\C/C=C/CCCCCCCCOC(C)=O`, the “activity change, negative = reduced viability” value is -3.53% [at 115 µM] (inactive).

With `COc1c2c(c3c(c1OC)c(=O)c1ccccc1n3C)OCO2`, the “activity change, negative = reduced viability” value was 7.27% (inactive).

Consider `NC1=N[C@H](O)[C@H]2C3O[C@]4(O)O[C@H](C(O)[C@@]2(N1)[C@@H]4O)C3(O)CO` (some centres not stated), for which the “activity change, negative = reduced viability” value was 25.6% (inactive).

Regarding `CC1CC[C@@]2(OC1)O[C@H]1CC3[C@@H]4C[C@@H](O)[C@@]5(O)C[C@@H](O)[C@H](O)C[C@]5(C)[C@H]4CC[C@]3(C)[C@H]1[C@@H]2C` (some centres not stated), the “activity change, negative = reduced viability” value is 14.9% (inactive).

Consider `COc1cc2oc(=O)c3c4c(cc5ccc(c1CCN(C)C)c2c53)OCO4`, for which the “activity change, negative = reduced viability” value was -38.1% (inactive).

With `CN1CCc2cc3c(cc2C1)OCO3`, the “activity change, negative = reduced viability” value was 8.06% (inactive).

Take `CC1=CC2OC3CC4OC(=O)C=CC=CC(C(C)O)OCC(O)C(C)CC(=O)OCC2(CC1O)C4(C)C31CO1` (configuration not stated): the “activity change, negative = reduced viability” value was -133% (inactive).

On to `CC/C=C\CCOC(C)=O`, for which the “activity change, negative = reduced viability” value was 9.73% [at 115 µM] (inactive).
